Measurements: PubChem BioAssay (NCI)
“And” between values parts separate entries of the source, which are not always exact repeats. Identical values can stand only once. The panel holds about 79,000 compounds, 15% with a hit somewhere; the sample as a whole holds those more often. Some compounds were tested as several samples or in several runs, with calls that do not always agree. The source made the active and inactive calls. Cut-off read from the data, not from the text of the source: active = growth inhibition above about 70%; inactive = the rest.

What was measured:
[1] = NCI Yeast Anticancer Drug Screen. Data for the rad50 strain (AID 155);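 note: 0% = growth of vehicle-only cultures of the same strain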; conditions: S. cerevisiae rad50 strain growth inhibition, stronger effect = higher value
In short: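 Relative growth inhibition (compound vs vehicle) was measured in yeast with a defined repair-gene alteration.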

[2] = NCI Yeast Anticancer Drug Screen. Data for the mec2-1 strain (AID 157); conditions: S. cerevisiae mec2-1 strain, stronger effect = higher value
In short: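 Growth inhibition is read against vehicle-treated controls after compound exposure of the mec2-1 yeast strain, which is defective in DNA damage repair or cell cycle control.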

[3] = NCI Yeast Anticancer Drug Screen. Data for the sgs1 mgt1 strain (AID 161);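 note: 0% = growth of cultures given vehicle only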; conditions: S. cerevisiae sgs1 mgt1 strain, stronger effect = higher value
In short: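 Percent growth inhibition was derived by comparing compound-exposed mutant yeast with vehicle-exposed cultures. The strain carries alterations in DNA damage repair.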

[4] = NCI Yeast Anticancer Drug Screen. Data for the cln2 rad14 strain (AID 165);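 note: 0% = growth equal to vehicle treated cultures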; conditions: S. cerevisiae cln2 rad14 strain, stronger effect = higher value
In short: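 Growth inhibition, relative to vehicle-treated controls, is the read-out. The test organism is a yeast strain with defined genetic alterations, cln2 rad14.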

[5] = NCI Yeast Anticancer Drug Screen. Data for the bub3 strain (AID 167); conditions: S. cerevisiae bub3 mutant strain, stronger effect = higher value
In short: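 Screening used yeast with an engineered genetic alteration affecting cell cycle control. Compound-exposed cultures were compared with vehicle cultures, and reduced growth was taken as inhibition.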

[6] = NCI Yeast Anticancer Drug Screen. Data for the mlh1 rad18 strain (AID 175); conditions: S. cerevisiae mlh1 rad18 strain growth inhibition, stronger effect = higher value
In short: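 Cells of a genetically altered yeast strain, deficient in DNA damage repair, were treated with compound. Their growth was then compared with that of vehicle-treated cultures to give inhibition.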

[7] = at 5.0 µM (retest, dose inferred, filed as 0.5)
[8] = at 50.0 µM (retest, dose inferred, filed as 5.0)

Structure (SMILES) | growth inhibition [1, 7] | growth inhibition [1, 8] | growth inhibition ([1]; at 50.0 µM) | growth inhibition [2, 7] | growth inhibition [2, 8] | growth inhibition ([2]; at 50.0 µM) | growth inhibition [3, 7] | growth inhibition [3, 8] | growth inhibition ([3]; at 50.0 µM) | growth inhibition [4, 7] | growth inhibition [4, 8] | growth inhibition ([4]; at 50.0 µM) | growth inhibition [5, 7] | growth inhibition [5, 8] | growth inhibition ([5]; at 50.0 µM) | growth inhibition [6, 7] | growth inhibition [6, 8] | growth inhibition ([6]; at 50.0 µM)
CC(C)(S)C(N)C(=O)O (stereo not given) | -14% (inactive) | 4% (inactive) | -12.3% (inactive) and -14.5% (inactive) and 21.1% (inactive) | 1% (inactive) | -8% (inactive) | -9.15% (inactive) and 2.8% (inactive) and -17.5% (inactive) | -2% (inactive) | -9% (inactive) | -9.7% (inactive) and -11.3% (inactive) and 3% (inactive) | 4% (inactive) | -1% (inactive) | -2.5% (inactive) and 45.3% (inactive) and 3.15% (inactive) | -9% (inactive) | -13% (inactive) | -13.6% (inactive) and -0.75% (inactive) and 24.6% (inactive) | -3% (inactive) | -1% (inactive) | 6.8% (inactive) and 9.35% (inactive) and 3.55% (inactive)
ON=C(Cc1ccccc1)Cc1ccccc1 | 7% (inactive) | -7% (inactive) | 20.4% (inactive) and 1.3% (inactive) | -4% (inactive) | -8% (inactive) | 5.7% (inactive) and -6.9% (inactive) | 1% (inactive) | 34% (inactive) | 23.2% (inactive) and 82.5% (active) | 2% (inactive) | -8% (inactive) | 46.2% (inactive) and -4.6% (inactive) | -83% (inactive) | -3% (inactive) | -2.8% (inactive) and 17.2% (inactive) | 1% (inactive) | 9% (inactive) | 61.8% (inactive) and 27.9% (inactive)
OCC(O)C(O)C(O)C(/C=N/Nc1ccccc1)=N/Nc1ccccc1 (stereo not given) | 2% (inactive) | -13% (inactive) | 40.5% (inactive) and 21.7% (inactive) and 50.6% (inactive) | -2% (inactive) | -34% (inactive) | -5.35% (inactive) and -4.3% (inactive) and 15.8% (inactive) | 2% (inactive) | -9% (inactive) | 55.5% (inactive) and 27.6% (inactive) and 33% (inactive) | 5% (inactive) | -12% (inactive) | 5.55% (inactive) and -6.8% (inactive) and -39.8% (inactive) | 5% (inactive) | 8% (inactive) | -12.9% (inactive) and -5.05% (inactive) and -1.05% (inactive) | 20% (inactive) | 0% (inactive) | 24.9% (inactive) and 21.1% (inactive) and 48.2% (inactive)
CN(C)c1ccc(/C=C/c2ccnc3ccccc23)c(Cl)c1 | -7% (inactive) | 10% (inactive) | -1.1% (inactive) and 16.1% (inactive) | -7% (inactive) | -4% (inactive) | 11.4% (inactive) and 3.15% (inactive) | -1% (inactive) | 35% (inactive) | -0.1% (inactive) and -2% (inactive) | -22% (inactive) | -29% (inactive) | -32.5% (inactive) and 35.4% (inactive) | -1% (inactive) | 43% (inactive) | -1% (inactive) and 23.1% (inactive) | -13% (inactive) | 28% (inactive) | -5.45% (inactive) and -11.5% (inactive)
COc1cc2c(c3c1/c(=N/N(C)C)c1ccccc1n3C)C=CC(C)(C)O2 | 23% (inactive) | 85% (active) | 69.3% (inactive) | 24% (inactive) | 85% (active) | 1% (inactive) | 36% (inactive) | 91% (active) | 55.5% (inactive) | -10% (inactive) | 60% (inactive) | -42.3% (inactive) | 38% (inactive) | 96% (active) | -15.7% (inactive) | 38% (inactive) | 93% (active) | 44.8% (inactive)
CC(=O)Oc1cccc2cccnc12 | 99% (active) | 99% (active) | 99.2% (active) | 91% (active) | 100% (active) | 99.3% (active) | 98% (active) | 100% (active) | 89.2% (active) | 88% (active) | 99% (active) | 98.8% (active) | 98% (active) | 100% (active) | 99.2% (active) | 96% (active) | 99% (active) | 98.1% (active)
CC(=O)Nc1nc(N)c2ncn(C3OC(C(O)CO)C(O)C3O)c2n1 (stereo not given) | 0% (inactive) | 1% (inactive) | 1.75% (inactive) and -3.5% (inactive) | 0% (inactive) | 1% (inactive) | 0.35% (inactive) and -7.5% (inactive) | -3% (inactive) | -1% (inactive) | 3% (inactive) and 1.8% (inactive) | 1% (inactive) | 0% (inactive) | 53.5% (inactive) and -80% (inactive) | 1% (inactive) | 0% (inactive) | -10.2% (inactive) and 10.1% (inactive) | -1% (inactive) | 3% (inactive) | 18.9% (inactive) and -12.4% (inactive)
CCCCCCCCCCCCCCCCBr | -1% (inactive) | 0% (inactive) | 99.5% (active) | -2% (inactive) | 0% (inactive) | 99.7% (active) | -2% (inactive) | 8% (inactive) | 99.3% (active) | 4% (inactive) | 1% (inactive) | 98.8% (active) | -2% (inactive) | -3% (inactive) | 99.5% (active) | 6% (inactive) | -5% (inactive) | 99.2% (active)
NC(CC(=O)O)C(=O)O (stereo not given) | -2% (inactive) | 2% (inactive) | -21.4% (inactive) and 99.3% (active) and 3.3% (inactive) | -10% (inactive) | -3% (inactive) | -7.85% (inactive) and 99.6% (active) and 9.7% (inactive) | -3% (inactive) | 0% (inactive) | -30.9% (inactive) and 98% (active) and -5.9% (inactive) | 4% (inactive) | -7% (inactive) | -7.75% (inactive) and 99.3% (active) and 16.6% (inactive) | 5% (inactive) | 0% (inactive) | -10.1% (inactive) and 99.6% (active) and -3.75% (inactive) | -3% (inactive) | 4% (inactive) | -14.1% (inactive) and 99.5% (active) and 21.2% (inactive)
O=C(O)c1c2ccccc2nc2[nH]c(=O)[nH]c(=O)c12 | -1% (inactive) | -3% (inactive) | 3.3% (inactive) and 23.4% (inactive) | -2% (inactive) | -2% (inactive) | -5.05% (inactive) and 33.4% (inactive) | -6% (inactive) | -3% (inactive) | -4.45% (inactive) and 24.3% (inactive) | 0% (inactive) | 6% (inactive) | 62.9% (inactive) and -0.85% (inactive) | -1% (inactive) | -5% (inactive) | 7.1% (inactive) and 34% (inactive) | 0% (inactive) | -4% (inactive) | -1.9% (inactive) and 15.7% (inactive)
Nc1cc2ccc(O)cc2c2ccccc12 | 0% (inactive) | 81% (active) | 94.8% (active) | 4% (inactive) | 51% (inactive) | 86.2% (active) | -1% (inactive) | 54% (inactive) | 91% (active) | 1% (inactive) | 34% (inactive) | 67.5% (inactive) | 2% (inactive) | 89% (active) | 93.4% (active) | -1% (inactive) | 82% (active) | 94.7% (active)
Oc1ccc(/C=N/NC(=S)NN2CCOCC2)nc1 | 38% (inactive) | 96% (active) | 87% (active) | 36% (inactive) | 95% (active) | 90.1% (active) | 42% (inactive) | 95% (active) | 89% (active) | 20% (inactive) | 91% (active) | 80.8% (active) | 46% (inactive) | 93% (active) | 88.5% (active) | 42% (inactive) | 95% (active) | 87.8% (active)
Nc1cc2ccccc2c2c1ccc1ccccc12 | -159% (inactive) and 6% (inactive) | 4% (inactive) and 95% (active) | 96.5% (active) and 89.7% (active) | -48% (inactive) and 1% (inactive) | 8% (inactive) and 97% (active) | 96.9% (active) and 94.2% (active) | -66% (inactive) and 14% (inactive) | -18% (inactive) and 64% (inactive) | 97.8% (active) and 92.5% (active) | -56% (inactive) and -2% (inactive) | 24% (inactive) and 95% (active) | 95.3% (active) and 90.5% (active) | -64% (inactive) and -4% (inactive) | -2% (inactive) and 96% (active) | 97.6% (active) and 91.4% (active) | -125% (inactive) and 3% (inactive) | -40% (inactive) and 96% (active) | 96.4% (active) and 90.7% (active)
CCOC(=O)C(C(=O)c1ccccc1)C(=O)c1ccccc1 | 29% (inactive) | 85% (active) | -24.3% (inactive) and 90.8% (active) | 29% (inactive) | 93% (active) | -14.4% (inactive) and 91.2% (active) | 37% (inactive) | 82% (active) | -4.65% (inactive) and 92% (active) | 34% (inactive) | 56% (inactive) | -21.1% (inactive) and 90.6% (active) | 35% (inactive) | 92% (active) | -0.95% (inactive) and 90.5% (active) | 35% (inactive) | 97% (active) | -22% (inactive) and 90.8% (active)
CCOC(=O)C(Cc1c[nH]c2cc([N+](=O)[O-])ccc12)NS(=O)(=O)c1ccc2ccccc2c1 (stereo not given) | -19% (inactive) | 96% (active) | 95.3% (active) | 2% (inactive) | 98% (active) | 97.3% (active) | -4% (inactive) | 98% (active) | 97.2% (active) | -17% (inactive) | 94% (active) | 94.2% (active) | 9% (inactive) | 98% (active) | 97.8% (active) | -19% (inactive) | 97% (active) | 95.7% (active)
